Test results as given in PubChem BioAssay AID434973 (Sanford-Burnham Center for Chemical Genomics, 2010).
Hit rate of the full screen: of about 330,000 compounds, about 4,900 (1.5%) were called active.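 How the source made its calls: active means inhibition above about 50% at the single test dose (limit read from the data); inactive means the rest.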 Only a selection was taken, and actives are over-represented in it overall.

biological target: Sentrin-specific protease 7 (Homo sapiens) (UniProt Q9BQF6); assay: SENP7 protease inhibitors, primary screen, biochemical, luminescence, uHTS (AID 434973); conditions: recombinant SENP7, Z-RLRGG-aminoluciferin luminescence, 40 min; at 5 µM; active compounds read high;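 further: plate controls were DMSO with enzyme for no effect and no enzyme buffer wells for full effect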

Row | SMILES | inhibition
1 | C=CCN(C(=O)Nc1ccc2c(c1)nc(C)n2C)c1ccccc1 | 5.72% (inactive)
2 | COc1ccc(Nc2nc(-c3ccccc3)cs2)cc1 | 95.8% (active)
3 | CN1C/C(=C/c2cccs2)C(=O)/C(=C\c2cccs2)C1 | 7.35% (inactive)
4 | CC1CN(c2cc(=O)n(-c3cccc(Br)c3)c(=O)[nH]2)CC(C)O1 (configuration not stated) | 4.5% (inactive)
5 | COC(=O)c1nn(-c2cccc(Cl)c2)ccc1=O | 3.97% (inactive)
6 | OC(c1nnc(-c2ccccc2)o1)c1cccs1 (configuration not stated) | 2.83% (inactive)
7 | CCn1cc(C(=O)NCCCN2CCCCCC2)c(=O)c2cc(S(=O)(=O)N3CCc4ccccc4C3)ccc21 | 7.21% (inactive)
8 | COc1ccc(CNC(=O)COC(=O)c2c(C)nn(-c3ccccc3)c2C)cc1OC | 4.03% (inactive)
9 | COc1cc(NC(=O)c2cc([N+](=O)[O-])ccc2Br)ccc1NC(=O)c1ccco1 | -5.49% (inactive)
10 | O=C(Nc1ncc([N+](=O)[O-])s1)C1COc2ccccc2O1 (configuration not stated) | 96.7% (active)
11 | CCN(CC)C(=O)Cn1cc(S(=O)(=O)CC(=O)NCc2ccc3c(c2)OCO3)c2ccccc21 | -2.79% (inactive)
12 | O=C(NCc1cccnc1)C(=O)Nc1nc(-c2ccccc2)cs1 | 3.71% (inactive)
13 | COc1cc(/C=C(\C#N)c2nc3c(s2)CC(C)CC3)ccc1O (configuration not stated) | 2.43% (inactive)
14 | Nc1ccc(-c2nnc(-c3ccc(-c4ccccc4)cc3)o2)cc1 | 70.3% (active)
15 | CC(C)CN(Cc1c(O)ccc2c(=O)c(-c3ccccc3)coc12)CC(C)C | 11.8% (inactive)
16 | COc1ccc(/C=N/OCC(=O)N(Cc2ccccc2)c2ccccc2C(=O)O)cc1 | 6.96% (inactive)
17 | Cc1c(NC(=S)NC(=O)CCc2ccccc2)c(=O)n(-c2ccccc2)n1C | -7.18% (inactive)
18 | N#C/C(C(=S)Nc1ccccc1)=C1/NN=C(N2CCOCC2)N1c1ccccc1 | -1.15% (inactive)
19 | Cc1ccc(-n2ncc3c(Nc4cccc(C(=O)O)c4)ncnc32)cc1 | 92.6% (active)
20 | Cc1ccc(-n2nc3ccc(NC(=O)/C=C/c4ccco4)cc3n2)cc1C | -3.4% (inactive)
21 | CCCCSCCCNC(=O)C1CCC(CNS(=O)(=O)c2ccc(NC(C)=O)cc2)CC1 (configuration not stated) | -1.73% (inactive)
22 | COc1ccc(C2=NS(=O)(=O)N(C)C(C(=O)N3CCCCC3)=C2)cc1 | -5.66% (inactive)
23 | COc1ccc(-n2nnnc2SCC(=O)c2ccc(OC)c(OC)c2)cc1 | 3.65% (inactive)
24 | O=C(Nc1ccc(Cl)cc1)/C(=C1\CCCN1)[N+](=O)[O-] | 16.3% (inactive)
25 | Cc1ncc(CC(=O)n2cc(C(=O)c3cc(Cl)ccc3O)cn2)s1 | 0.896% (inactive)

Row | SMILES | inhibition
26 | C=CCOc1ccc(/C=C/C(=O)OCC(=O)NC(C)c2ccc(F)cc2)cc1 (configuration not stated) | -12.8% (inactive)
27 | Cc1ccnc(N2C(=O)c3ccc([N+](=O)[O-])cc3C2=O)c1 | -0.103% (inactive)
28 | Cc1ccccc1C(=O)N1CCN(c2ccc(NC(=O)c3cccs3)cc2)CC1 | -2.29% (inactive)
29 | CCCCCc1ccc(-c2cn(Cc3ccc4ccccc4c3)nn2)cc1 | -7.9% (inactive)
30 | Cc1noc(C)c1COC(=O)COc1ccc(-c2ccccc2)cc1 | 6.3% (inactive)
31 | CCC(C)C(N=C1NS(=O)(=O)c2ccccc21)C(=O)N1CCC(C)CC1 (configuration not stated) | 2.08% (inactive)
32 | CN(C)NC(=O)C(NC(=O)c1ccc(N)cc1)C12CC3CC(CC(C3)C1)C2 (configuration not stated) | -0.0401% (inactive)
33 | CCC1(CC)NC(=O)N(CC(=O)OCC(=O)Nc2ccc(C(F)(F)F)cc2)C1=O | -0.704% (inactive)
34 | Cc1ccc(-c2nc(-c3ccncc3)no2)c(C)c1 | 42.5% (inactive)
35 | O=C(COC(=O)c1ccc(O)cc1)Nc1nccs1 | -6.7% (inactive)
36 | CC(OC(=O)c1ccc(Cl)cc1O)C(=O)NCCC1=CCCCC1 (configuration not stated) | -16.5% (inactive)
37 | COc1ccccc1-n1c(-c2cc(-c3ccco3)[nH]n2)n[nH]c1=S | 2.77% (inactive)
38 | O=C(Nc1ccn(Cc2ccccc2)n1)c1n[nH]c([N+](=O)[O-])c1Cl | 93.9% (active)
39 | CCOC(=O)C(NC(=O)CC(C)C)(Nc1sc2c(c1C(N)=O)CCCC2)C(F)(F)F (configuration not stated) | -5.57% (inactive)
40 | CC(C)CCN1NC2(CCC(C)CC2)NC1=S (configuration not stated) | -7.22% (inactive)
41 | C/C(CC(=O)N1CCN(C=O)CC1)=N\NC(=O)c1ccc(Br)cc1 | 4.47% (inactive)
42 | CCn1ccnc1CN(C)Cc1nc(-c2ccc3c(c2)OCO3)no1 | 3.04% (inactive)
43 | CC(=O)c1ccc(NC(=O)c2ccc3c(Cl)c4c(nc3c2)CCCC4)cc1 | -3.44% (inactive)
44 | Cc1ccn(C(CC(=O)c2ccc(Br)cc2)C(=O)O)n1 (configuration not stated) | 4.97% (inactive)
45 | COc1ccc(-c2cc3ccc(OCc4nn[nH]n4)cc3oc2=O)cc1 | 51% (active)
46 | O=C(CNCCC1=CCCCC1)Nc1ccccc1N1CCCCCC1 | -5.33% (inactive)
47 | CC(=O)Nc1ccc(/C=C/C(=O)c2ccccc2)cc1 | -13.6% (inactive)
48 | Cc1nonc1C(=O)N/N=C/c1ccc(O)cc1 | 98.8% (active)
49 | CCc1ccc(-c2cc(C(=O)NCc3ccco3)c3ccccc3n2)s1 | 6.27% (inactive)
50 | O=C(O)c1cc2ccccc2c(=O)s1 | -3.56% (inactive)

Row | SMILES | inhibition
51 | Cc1ccc(S(=O)(=O)NCC(=O)N(CC(=O)NC(C)(C)C)Cc2cccs2)cc1 | 0.604% (inactive)
52 | O=[N+]([O-])c1ccc2oc(-c3cccc(O)c3)nc2c1 | 87.7% (active)
53 | COc1ccc(CNC(=O)Cc2ccc(-c3ccccc3)cc2)cc1OC | -4.04% (inactive)
54 | Cc1n[nH]c(=O)c2c(NC(=O)CSc3cc(Cl)ccc3Cl)oc(C)c12 | -0.542% (inactive)
55 | Cc1ccc(OCc2nc3ccccc3n2C)cc1 | 59.7% (active)
56 | CCC(C)CCN1CCN=C1N(C)C (configuration not stated) | 9.82% (inactive)
57 | O=C(NN=Cc1ccc(N2CCOCC2)cc1)c1cc2ccccc2cc1O | 4.23% (inactive)
58 | CS(=O)(=O)N1CCCC(C(=O)N2CCOCC2)C1 (configuration not stated) | -2.39% (inactive)
59 | CCC(C)Cn1c(O)cc2nn(-c3nc4ccccc4s3)c(=O)c-2c1C (configuration not stated) | 8.83% (inactive)
60 | COc1ccc(C(=O)O/N=C(\N)c2ccccn2)cc1[N+](=O)[O-] | 10.4% (inactive)
61 | O=C(O)C1=CCCN(CCON=C(c2ccccc2)c2ccccc2)C1 | 1.76% (inactive)
62 | CCC(=O)c1ccc(OCC(O)Cn2nc(C)c(C(C)=O)c2C)cc1 (configuration not stated) | 0.247% (inactive)
63 | Cc1cc(C(=O)N/N=C/c2ccc(N3CCOCC3)cc2)c(C)o1 | 85.5% (active)
64 | Cc1sc(NC(=O)c2ccc3ncsc3c2)c(C(N)=O)c1C | 77.9% (active)
65 | CCN(CC)S(=O)(=O)c1ccc(N2CCOCC2)c(NC(=O)c2ccc(=O)n(C)n2)c1 | -0.97% (inactive)
66 | COCC1CCN(C(=O)C2CCC(=O)N(Cc3cccc(C(F)(F)F)c3)C2)CC1 (configuration not stated) | 9.9% (inactive)
67 | O=c1c2cc(-c3ccccc3)sc2nc2n1N=C(c1cccs1)CS2 | 74.3% (active)
68 | COc1ccc(C(=O)Nc2ccc3nc(N4CCCCC4)cc(C)c3c2)cc1OC | -1.83% (inactive)
69 | COc1ccc(-c2cn3ccsc3n2)cc1 | 58.5% (active)
70 | O=C1Nc2cc(C(=O)N3CCN(c4ccc(F)cc4)CC3)ccc2NC1CSCc1cccc(F)c1 (configuration not stated) | 8.91% (inactive)
71 | O=C(Nc1ccc(O)cc1)c1ccc(NC(=O)c2ccco2)cc1 | -10.1% (inactive)
72 | COC(=O)c1ccc(COc2ccc(C#N)cc2)o1 | 0.574% (inactive)
73 | Cc1ccc(C)c(N2C(=O)CS/C2=N\NC(=O)c2ccccc2Cl)c1 | -12.9% (inactive)
74 | Clc1ccc2nc(CSc3ccccc3)cn2c1 | 66.1% (active)
75 | CC(Oc1ccc(Br)cc1Br)C(=O)NC1CCCC1 (configuration not stated) | 4.39% (inactive)

Row | SMILES | inhibition
76 | CC1CCc2c(c3ccccc3[nH]c2=O)O1 (configuration not stated) | 4.43% (inactive)
77 | CC(=O)Nc1cccc(-c2nc3ccccc3s2)c1C | -8.72% (inactive)
78 | C=C(Br)Cn1c(CCCC)nc2ccccc21 | 2.52% (inactive)
79 | O=c1[nH]c(CN2CCOCC2)nc2cc(Cl)ccc12 | 10.2% (inactive)
80 | COc1cccc(-c2nnc(SCCOc3ccc4c(C)cc(=O)oc4c3)o2)c1 | 7.33% (inactive)
81 | CCCS(=O)(=O)N1CCCC(C(=O)NCCN2CCCCC2C)C1 (configuration not stated) | 4.11% (inactive)
82 | Cc1ccc(S(=O)(=O)NC[C@H]2O[C@@H](n3cnc4c(N)ncnc43)[C@H](O)[C@@H]2O)s1 | 6.73% (inactive)
83 | COc1ccc(C(=O)/C=C/Nc2ccccn2)cc1 | 99.2% (active)
84 | CCN1C(=O)c2cccc3c(S(=O)(=O)Nc4ccccc4O)ccc1c23 | 11.4% (inactive)
85 | Cc1cc(C)nc(NC(=O)c2cccc([N+](=O)[O-])c2)c1 | 2.66% (inactive)
86 | COc1ccc([N+](=O)[O-])cc1NC(=O)c1ccc(N(Cc2ccccc2C)S(C)(=O)=O)cc1 | 2.86% (inactive)
87 | COc1cccc(-c2nc3cc(C)ccc3o2)c1 | 99.9% (active)
88 | OCCC1CN(Cc2cccc(O)c2)CCN1CCc1ccccc1 (configuration not stated) | -3.9% (inactive)
89 | O=C1CN(C(=O)COC(=O)/C=C/c2ccc(F)cc2)c2ccccc2N1 | -6.02% (inactive)
90 | O=C(O)/C=C/c1ccc2c(c1)OCCO2 | 2.14% (inactive)
91 | CCC(=O)Nc1ccc(C(=O)Nc2cccc(OC)c2)cc1 | 56.2% (active)
92 | O=C(Nc1ccc(NC(=O)c2ccco2)c(Cl)c1)c1cccc([N+](=O)[O-])c1 | 52.1% (active)
93 | CCN(CC)c1ccc(/C=N/NC(=O)CNC(=O)c2cccs2)cc1 | 2.87% (inactive)
94 | COc1ccc(C/C(C)=N/NC(=O)c2cc(C)oc2C)cc1 | -5.26% (inactive)
95 | COc1ccccc1OCc1nc2ccccc2s1 | 97.3% (active)
96 | Cc1nn(C)c(C(=O)NNC(=S)NC2CCCCC2)c1Cl | 15.8% (inactive)
97 | CCCC1CC(C)(C(=O)Cn2[nH]c(=O)ccc2=O)OC1=O (configuration not stated) | -0.683% (inactive)
